# Results published in article PMC7862700, “An all-to-all approach to the identification of sequence-specific readers for epigenetic DNA modifications on cytosine”.
# What was measured:
# Experiment in all cases: DAPPL (digital affinity profiling via proximity ligation, sequencing); 10 mM Tris-HCl pH 7.5, 50 mM NaCl, 1 mM DTT, 4% glycerol, room temperature, 30 min; GST-TFs on glutathione beads, 16-mer random dsDNA library, 0.1% formaldehyde crosslink after washing; high values mean tight binding
# FLI1 = molecular target: T1, FLI1 (Homo sapiens, UniProt Q01543 1-452); conditions: protein: recombinant; tags: N-terminal GST; dsDNA, one strand shown
# T1 sequence: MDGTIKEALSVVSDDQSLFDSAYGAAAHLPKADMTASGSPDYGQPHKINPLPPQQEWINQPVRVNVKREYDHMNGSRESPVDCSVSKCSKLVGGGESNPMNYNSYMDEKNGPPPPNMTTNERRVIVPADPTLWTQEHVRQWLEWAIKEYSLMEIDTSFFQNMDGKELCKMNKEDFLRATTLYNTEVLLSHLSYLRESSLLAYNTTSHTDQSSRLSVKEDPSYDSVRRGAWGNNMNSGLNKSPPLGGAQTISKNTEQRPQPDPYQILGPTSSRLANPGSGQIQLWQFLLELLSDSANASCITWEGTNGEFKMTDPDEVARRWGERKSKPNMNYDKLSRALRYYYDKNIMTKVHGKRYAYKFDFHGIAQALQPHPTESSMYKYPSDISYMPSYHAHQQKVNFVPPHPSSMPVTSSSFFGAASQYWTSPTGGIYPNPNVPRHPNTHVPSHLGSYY
# How it was run: (§1)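 A tag-only sample was pooled with DNA-barcoded human transcription factors that had been expressed in yeast as GST fusions and captured on glutathione beads. The pools were incubated for 30 min at room temperature with 200 nmole of a random double-stranded 16-mer DNA library in Tris/NaCl/DTT/glycerol buffer, then washed, crosslinked with 0.1% formaldehyde, proximity-ligated (BsaI/T4 ligase, 1 h, 37 °C), PCR-amplified and sequenced on an Illumina NextSeq500. Binding signal is each hexamer's read frequency for a factor divided by its frequency for the tag-only sample.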
# ELK1 = molecular target: T2, ELK1 (Homo sapiens, UniProt P19419 1-428); conditions: protein: recombinant; tags: N-terminal GST; dsDNA, one strand shown
# T2 sequence: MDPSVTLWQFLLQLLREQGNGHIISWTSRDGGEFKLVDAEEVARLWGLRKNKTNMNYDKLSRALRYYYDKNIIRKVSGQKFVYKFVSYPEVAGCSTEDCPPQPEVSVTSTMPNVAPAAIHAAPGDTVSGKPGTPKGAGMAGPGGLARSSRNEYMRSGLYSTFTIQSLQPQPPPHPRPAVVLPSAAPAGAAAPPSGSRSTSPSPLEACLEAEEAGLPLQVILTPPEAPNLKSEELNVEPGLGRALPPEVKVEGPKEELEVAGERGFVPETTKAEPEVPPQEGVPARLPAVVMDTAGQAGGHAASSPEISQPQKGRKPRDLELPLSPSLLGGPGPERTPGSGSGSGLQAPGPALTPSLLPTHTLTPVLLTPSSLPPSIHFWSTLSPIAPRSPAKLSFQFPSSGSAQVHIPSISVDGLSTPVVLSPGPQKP
# How it was run: as §1
# GABPA = molecular target: T3, GABPA (Homo sapiens, UniProt Q06546 1-454); conditions: protein: recombinant; tags: N-terminal GST; dsDNA, one strand shown
# T3 sequence: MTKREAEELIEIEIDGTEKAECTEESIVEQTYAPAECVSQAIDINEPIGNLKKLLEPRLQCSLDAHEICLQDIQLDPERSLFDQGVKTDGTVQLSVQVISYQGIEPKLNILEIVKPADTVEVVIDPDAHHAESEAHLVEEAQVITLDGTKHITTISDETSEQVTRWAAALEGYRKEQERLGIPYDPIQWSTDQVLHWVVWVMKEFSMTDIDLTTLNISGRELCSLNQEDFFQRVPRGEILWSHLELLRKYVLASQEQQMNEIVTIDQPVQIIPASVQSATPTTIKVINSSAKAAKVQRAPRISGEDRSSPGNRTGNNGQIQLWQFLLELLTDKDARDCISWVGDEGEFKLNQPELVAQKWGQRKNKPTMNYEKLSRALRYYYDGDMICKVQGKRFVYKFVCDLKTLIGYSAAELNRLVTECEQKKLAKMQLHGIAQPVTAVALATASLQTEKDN
# How it was run: as §1
# ERG = molecular target: T4, ERG (Homo sapiens, UniProt P11308 1-479); conditions: protein: recombinant; tags: N-terminal GST; dsDNA, one strand shown
# T4 sequence: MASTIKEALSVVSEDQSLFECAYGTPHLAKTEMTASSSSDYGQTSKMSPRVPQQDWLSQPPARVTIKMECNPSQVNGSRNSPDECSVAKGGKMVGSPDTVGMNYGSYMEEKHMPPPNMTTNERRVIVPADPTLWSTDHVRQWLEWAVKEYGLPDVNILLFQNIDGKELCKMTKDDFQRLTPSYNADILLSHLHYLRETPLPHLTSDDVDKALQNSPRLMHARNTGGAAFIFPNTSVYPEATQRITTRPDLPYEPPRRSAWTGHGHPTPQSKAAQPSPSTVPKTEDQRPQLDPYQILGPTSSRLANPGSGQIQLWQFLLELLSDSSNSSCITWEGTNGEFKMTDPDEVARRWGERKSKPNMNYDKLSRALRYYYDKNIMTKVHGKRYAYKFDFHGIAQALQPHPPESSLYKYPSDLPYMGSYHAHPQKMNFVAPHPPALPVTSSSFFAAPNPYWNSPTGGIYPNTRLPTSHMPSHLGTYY
# How it was run: as §1
# ELF1 = ELF1 (Homo sapiens, UniProt P32519 1-619); conditions: protein: recombinant; tags: N-terminal GST; dsDNA, one strand shown
# How it was run: as §1
# EHF = molecular target: T5, EHF (Homo sapiens, UniProt Q9NZC4 1-300); conditions: protein: recombinant; tags: N-terminal GST; dsDNA, one strand shown
# T5 sequence: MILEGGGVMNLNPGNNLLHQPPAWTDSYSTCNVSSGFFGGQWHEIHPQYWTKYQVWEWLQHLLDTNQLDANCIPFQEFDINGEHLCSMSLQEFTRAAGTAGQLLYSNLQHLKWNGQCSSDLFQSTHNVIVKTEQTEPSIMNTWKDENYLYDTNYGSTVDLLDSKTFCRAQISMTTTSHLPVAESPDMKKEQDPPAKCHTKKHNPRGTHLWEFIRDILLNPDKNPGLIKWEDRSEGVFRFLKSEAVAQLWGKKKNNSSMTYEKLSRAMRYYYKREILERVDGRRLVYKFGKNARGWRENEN
# How it was run: as §1
# SPI1 = SPI1 (Homo sapiens, UniProt P17947 1-270); conditions: protein: recombinant; tags: N-terminal GST; dsDNA, one strand shown
# How it was run: as §1
# SPIB = SPIB (Homo sapiens, UniProt Q01892 1-262); conditions: protein: recombinant; tags: N-terminal GST; dsDNA, one strand shown
# How it was run: as §1
# ELK3 = molecular target: T6, ELK3 (Homo sapiens, UniProt P41970 1-407); conditions: protein: recombinant; tags: N-terminal GST; dsDNA, one strand shown
# T6 sequence: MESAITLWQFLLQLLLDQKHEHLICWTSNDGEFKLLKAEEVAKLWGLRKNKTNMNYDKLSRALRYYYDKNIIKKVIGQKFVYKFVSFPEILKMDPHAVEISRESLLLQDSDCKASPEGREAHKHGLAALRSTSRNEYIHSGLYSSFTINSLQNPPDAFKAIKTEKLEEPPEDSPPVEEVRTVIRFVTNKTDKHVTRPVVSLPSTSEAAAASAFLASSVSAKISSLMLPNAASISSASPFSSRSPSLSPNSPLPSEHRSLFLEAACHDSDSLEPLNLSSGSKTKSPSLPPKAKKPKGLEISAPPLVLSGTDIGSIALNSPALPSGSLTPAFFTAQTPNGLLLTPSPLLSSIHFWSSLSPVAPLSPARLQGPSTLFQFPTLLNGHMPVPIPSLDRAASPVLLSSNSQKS
# How it was run: as §1
# FEV = molecular target: T7, FEV (Homo sapiens, UniProt Q99581 1-238); conditions: protein: recombinant; tags: N-terminal GST; dsDNA, one strand shown
# T7 sequence: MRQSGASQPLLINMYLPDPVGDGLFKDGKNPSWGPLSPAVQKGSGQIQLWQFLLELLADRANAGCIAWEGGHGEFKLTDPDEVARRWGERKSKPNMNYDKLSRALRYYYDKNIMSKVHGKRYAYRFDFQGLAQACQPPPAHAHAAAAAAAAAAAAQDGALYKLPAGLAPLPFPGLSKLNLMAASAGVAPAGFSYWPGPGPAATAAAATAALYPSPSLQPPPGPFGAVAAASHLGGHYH
# How it was run: as §1
# ETV5 = ETV5 (Homo sapiens, UniProt P41161 1-510); conditions: protein: recombinant; tags: N-terminal GST; dsDNA, one strand shown
# How it was run: as §1
# HSF1 = HSF1 (Homo sapiens, UniProt Q00613 1-529); conditions: protein: recombinant; tags: N-terminal GST; chain copies: 3; dsDNA, one strand shown
# How it was run: as §1
# SPIC = molecular target: T8, SPIC (Homo sapiens, UniProt Q8N5J4 1-248); conditions: protein: recombinant; tags: N-terminal GST; dsDNA, one strand shown
# T8 sequence: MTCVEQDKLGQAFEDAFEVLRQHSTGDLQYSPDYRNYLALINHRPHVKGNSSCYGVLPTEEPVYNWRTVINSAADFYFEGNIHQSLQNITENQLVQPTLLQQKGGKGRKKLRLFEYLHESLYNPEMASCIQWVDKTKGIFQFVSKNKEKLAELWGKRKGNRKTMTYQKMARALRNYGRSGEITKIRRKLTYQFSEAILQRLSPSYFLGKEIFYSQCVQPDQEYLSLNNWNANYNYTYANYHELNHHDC
# How it was run: as §1
# ELF4 = ELF4 (Homo sapiens, UniProt Q99607 1-663); conditions: protein: recombinant; tags: N-terminal GST; dsDNA, one strand shown
# How it was run: as §1
# ELK4 = molecular target: T9, ELK4 (Homo sapiens, UniProt P28324-2 1-405); conditions: protein: recombinant; tags: N-terminal GST; dsDNA, one strand shown
# T9 sequence: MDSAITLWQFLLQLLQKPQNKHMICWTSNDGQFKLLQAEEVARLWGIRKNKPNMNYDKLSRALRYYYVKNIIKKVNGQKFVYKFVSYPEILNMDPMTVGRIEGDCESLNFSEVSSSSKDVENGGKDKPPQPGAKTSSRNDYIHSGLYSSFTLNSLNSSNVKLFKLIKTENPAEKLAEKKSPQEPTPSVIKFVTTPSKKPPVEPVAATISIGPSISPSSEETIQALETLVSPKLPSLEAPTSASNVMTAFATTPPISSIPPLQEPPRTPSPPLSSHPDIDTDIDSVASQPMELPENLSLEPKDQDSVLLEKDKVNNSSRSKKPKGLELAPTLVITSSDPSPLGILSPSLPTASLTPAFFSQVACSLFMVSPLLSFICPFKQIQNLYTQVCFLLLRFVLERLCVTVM
# How it was run: as §1
# ETV2 = molecular target: T10, ETV2 (Homo sapiens, UniProt O00321 1-342); conditions: protein: recombinant; tags: N-terminal GST; dsDNA, one strand shown
# T10 sequence: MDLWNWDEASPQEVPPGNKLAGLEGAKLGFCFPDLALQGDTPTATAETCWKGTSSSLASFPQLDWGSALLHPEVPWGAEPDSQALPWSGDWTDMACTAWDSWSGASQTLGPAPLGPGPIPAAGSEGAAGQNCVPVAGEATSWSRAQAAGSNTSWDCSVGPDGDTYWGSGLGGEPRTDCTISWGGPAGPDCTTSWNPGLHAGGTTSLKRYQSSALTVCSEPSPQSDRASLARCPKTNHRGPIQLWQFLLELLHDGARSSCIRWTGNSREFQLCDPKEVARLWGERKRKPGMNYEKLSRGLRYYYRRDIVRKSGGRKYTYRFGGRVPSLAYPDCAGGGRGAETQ
# How it was run: as §1
# ELF3 = molecular target: T11, ELF3 (Homo sapiens, UniProt P78545 1-371); conditions: protein: recombinant; tags: N-terminal GST; dsDNA, one strand shown
# T11 sequence: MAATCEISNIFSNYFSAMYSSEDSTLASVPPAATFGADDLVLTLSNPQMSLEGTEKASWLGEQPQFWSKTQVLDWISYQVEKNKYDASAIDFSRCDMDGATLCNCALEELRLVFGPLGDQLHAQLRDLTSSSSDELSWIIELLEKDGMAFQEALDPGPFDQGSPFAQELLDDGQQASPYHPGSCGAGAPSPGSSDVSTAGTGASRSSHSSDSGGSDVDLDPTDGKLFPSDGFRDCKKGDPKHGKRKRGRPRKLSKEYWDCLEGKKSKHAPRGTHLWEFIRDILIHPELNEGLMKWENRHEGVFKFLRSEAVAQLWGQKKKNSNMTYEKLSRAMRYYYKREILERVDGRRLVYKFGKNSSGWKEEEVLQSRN
# How it was run: as §1
# CRX = CRX (Homo sapiens, UniProt O43186 1-299); conditions: protein: recombinant; tags: N-terminal GST; dsDNA, one strand shown
# How it was run: as §1
# ETV1 = ETV1 (Homo sapiens, UniProt P50549 1-477); conditions: protein: recombinant; tags: N-terminal GST; dsDNA, one strand shown
# How it was run: as §1
# CRX, sequence (O43186 whole entry): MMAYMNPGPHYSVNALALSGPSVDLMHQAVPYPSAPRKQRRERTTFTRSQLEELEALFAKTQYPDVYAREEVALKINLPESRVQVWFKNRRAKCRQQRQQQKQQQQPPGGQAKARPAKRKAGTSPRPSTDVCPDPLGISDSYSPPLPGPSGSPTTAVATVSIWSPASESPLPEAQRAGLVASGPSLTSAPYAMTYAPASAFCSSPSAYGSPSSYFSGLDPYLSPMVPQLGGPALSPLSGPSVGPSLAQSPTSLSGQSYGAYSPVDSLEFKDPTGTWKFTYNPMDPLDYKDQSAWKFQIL
# ELF1, sequence (P32519 whole entry): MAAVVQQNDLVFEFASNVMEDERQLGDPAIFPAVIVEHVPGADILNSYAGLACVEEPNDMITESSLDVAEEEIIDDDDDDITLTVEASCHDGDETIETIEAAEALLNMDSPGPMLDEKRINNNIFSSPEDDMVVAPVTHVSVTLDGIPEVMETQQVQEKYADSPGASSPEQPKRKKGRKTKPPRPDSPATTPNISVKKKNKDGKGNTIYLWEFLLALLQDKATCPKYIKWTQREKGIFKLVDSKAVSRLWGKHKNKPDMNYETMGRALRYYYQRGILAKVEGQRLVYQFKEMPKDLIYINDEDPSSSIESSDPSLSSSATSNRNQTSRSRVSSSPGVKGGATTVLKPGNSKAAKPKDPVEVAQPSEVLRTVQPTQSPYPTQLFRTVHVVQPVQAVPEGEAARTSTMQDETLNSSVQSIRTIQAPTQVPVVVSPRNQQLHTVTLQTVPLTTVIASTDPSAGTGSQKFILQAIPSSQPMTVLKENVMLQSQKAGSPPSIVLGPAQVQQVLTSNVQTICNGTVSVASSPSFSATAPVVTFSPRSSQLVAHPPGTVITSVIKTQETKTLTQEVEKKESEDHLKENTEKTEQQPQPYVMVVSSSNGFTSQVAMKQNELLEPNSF
# ETV5, sequence (P41161 whole entry): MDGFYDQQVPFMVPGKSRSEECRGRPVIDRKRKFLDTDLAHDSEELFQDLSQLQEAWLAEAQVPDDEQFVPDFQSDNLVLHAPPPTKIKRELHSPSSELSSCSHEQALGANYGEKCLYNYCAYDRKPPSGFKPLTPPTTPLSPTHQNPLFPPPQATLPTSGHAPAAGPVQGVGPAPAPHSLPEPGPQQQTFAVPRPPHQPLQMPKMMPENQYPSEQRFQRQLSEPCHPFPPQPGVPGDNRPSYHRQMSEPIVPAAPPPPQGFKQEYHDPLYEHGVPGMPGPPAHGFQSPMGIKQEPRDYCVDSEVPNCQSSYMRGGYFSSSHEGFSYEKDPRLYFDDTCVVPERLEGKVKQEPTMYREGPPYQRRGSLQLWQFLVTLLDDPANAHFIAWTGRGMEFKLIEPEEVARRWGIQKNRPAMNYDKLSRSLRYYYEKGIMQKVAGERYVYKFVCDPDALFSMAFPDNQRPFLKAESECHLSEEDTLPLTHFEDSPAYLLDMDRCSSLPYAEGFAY
# SPIB, sequence (Q01892 whole entry): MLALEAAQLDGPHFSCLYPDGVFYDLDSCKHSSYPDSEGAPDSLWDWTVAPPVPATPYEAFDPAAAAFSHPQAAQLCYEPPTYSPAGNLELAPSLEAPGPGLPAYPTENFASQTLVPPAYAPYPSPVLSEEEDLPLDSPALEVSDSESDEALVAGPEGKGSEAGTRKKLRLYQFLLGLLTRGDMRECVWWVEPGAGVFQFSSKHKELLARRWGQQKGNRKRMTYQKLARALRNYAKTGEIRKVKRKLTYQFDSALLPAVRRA
# ELF4, sequence (Q99607 whole entry): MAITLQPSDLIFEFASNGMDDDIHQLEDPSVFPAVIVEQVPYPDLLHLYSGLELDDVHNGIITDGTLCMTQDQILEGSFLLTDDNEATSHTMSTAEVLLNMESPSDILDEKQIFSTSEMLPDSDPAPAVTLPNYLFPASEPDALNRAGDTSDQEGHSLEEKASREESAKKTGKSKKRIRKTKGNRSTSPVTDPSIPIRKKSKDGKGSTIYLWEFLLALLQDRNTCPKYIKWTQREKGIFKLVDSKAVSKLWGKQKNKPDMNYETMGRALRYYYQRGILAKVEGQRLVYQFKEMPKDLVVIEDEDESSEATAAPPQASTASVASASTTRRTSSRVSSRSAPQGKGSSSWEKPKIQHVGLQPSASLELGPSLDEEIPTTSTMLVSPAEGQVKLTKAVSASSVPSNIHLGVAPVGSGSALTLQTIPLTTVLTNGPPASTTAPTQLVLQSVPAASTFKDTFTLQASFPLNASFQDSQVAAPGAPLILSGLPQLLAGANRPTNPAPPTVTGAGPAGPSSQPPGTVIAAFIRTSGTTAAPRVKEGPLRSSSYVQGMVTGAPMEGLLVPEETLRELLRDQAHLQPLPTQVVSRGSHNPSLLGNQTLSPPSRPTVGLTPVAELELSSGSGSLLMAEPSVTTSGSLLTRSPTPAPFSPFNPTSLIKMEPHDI
# ETV1, sequence (P50549 whole entry): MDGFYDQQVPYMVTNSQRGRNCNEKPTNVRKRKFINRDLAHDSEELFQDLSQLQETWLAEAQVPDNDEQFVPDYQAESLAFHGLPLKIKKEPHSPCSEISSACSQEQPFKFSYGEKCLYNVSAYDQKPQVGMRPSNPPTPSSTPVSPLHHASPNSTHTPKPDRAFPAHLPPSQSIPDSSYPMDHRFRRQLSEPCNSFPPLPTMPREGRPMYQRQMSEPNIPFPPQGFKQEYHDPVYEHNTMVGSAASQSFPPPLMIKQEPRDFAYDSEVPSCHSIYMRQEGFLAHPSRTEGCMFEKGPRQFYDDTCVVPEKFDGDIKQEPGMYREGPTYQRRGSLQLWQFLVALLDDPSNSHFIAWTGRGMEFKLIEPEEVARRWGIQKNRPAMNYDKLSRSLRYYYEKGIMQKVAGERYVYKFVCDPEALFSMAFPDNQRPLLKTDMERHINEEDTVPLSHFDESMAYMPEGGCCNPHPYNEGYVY
# HSF1, sequence (Q00613 whole entry): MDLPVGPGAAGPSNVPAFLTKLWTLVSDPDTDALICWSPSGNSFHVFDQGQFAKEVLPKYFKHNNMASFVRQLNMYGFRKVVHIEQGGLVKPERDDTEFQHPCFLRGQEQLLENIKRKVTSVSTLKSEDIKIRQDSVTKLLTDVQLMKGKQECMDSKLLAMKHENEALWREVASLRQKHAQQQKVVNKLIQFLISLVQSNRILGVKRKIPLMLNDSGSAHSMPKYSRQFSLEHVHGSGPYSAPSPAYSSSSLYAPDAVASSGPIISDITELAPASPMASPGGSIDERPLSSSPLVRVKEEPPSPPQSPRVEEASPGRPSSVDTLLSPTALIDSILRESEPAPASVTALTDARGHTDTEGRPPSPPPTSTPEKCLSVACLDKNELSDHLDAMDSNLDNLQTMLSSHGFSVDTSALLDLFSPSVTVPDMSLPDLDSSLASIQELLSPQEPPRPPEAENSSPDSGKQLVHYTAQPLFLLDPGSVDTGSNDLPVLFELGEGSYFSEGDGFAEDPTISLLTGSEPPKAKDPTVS
sequence,measurement,setting,value
CGTACT,binding signal,FLI1,"1.2 fold enrichment (6-mer frequency, TF over GST control)"
same,binding signal,ELK1,"1.17 fold enrichment (6-mer frequency, TF over GST control)"
same,binding signal,GABPA,"1.19 fold enrichment (6-mer frequency, TF over GST control)"
same,binding signal,ERG,"1.16 fold enrichment (6-mer frequency, TF over GST control)"
same,binding signal,ELF1,"1.27 fold enrichment (6-mer frequency, TF over GST control)"
same,binding signal,EHF,"1.18 fold enrichment (6-mer frequency, TF over GST control)"
same,binding signal,SPI1,"1.11 fold enrichment (6-mer frequency, TF over GST control)"
same,binding signal,SPIB,"1.12 fold enrichment (6-mer frequency, TF over GST control)"
same,binding signal,ELK3,"1.26 fold enrichment (6-mer frequency, TF over GST control)"
same,binding signal,FEV,"1.17 fold enrichment (6-mer frequency, TF over GST control)"
same,binding signal,ETV5,"1.22 fold enrichment (6-mer frequency, TF over GST control)"
same,binding signal,HSF1,"1.05 fold enrichment (6-mer frequency, TF over GST control)"
same,binding signal,SPIC,"1.12 fold enrichment (6-mer frequency, TF over GST control)"
same,binding signal,ELF4,"1.25 fold enrichment (6-mer frequency, TF over GST control)"
same,binding signal,ELK4,"1.22 fold enrichment (6-mer frequency, TF over GST control)"
same,binding signal,ETV2,"1.35 fold enrichment (6-mer frequency, TF over GST control)"
same,binding signal,ELF3,"1.15 fold enrichment (6-mer frequency, TF over GST control)"
same,binding signal,CRX,"1.07 fold enrichment (6-mer frequency, TF over GST control)"
same,binding signal,ETV1,"1.34 fold enrichment (6-mer frequency, TF over GST control)"
